Experimental data reported in the supplement of paper PMC3545927.
The other results are listed elsewhere or left out. No count for the full screen is at hand.

Molecular target: furin, P09958
Experiment: furin cleavage Z-score vs untreated control; higher = more cleavage, active = 3.5 or more, inactive = 1 or less, 8 variable residues between constant flanks
In short: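 The cleavage Z-score is the log read count relative to furin-free reactions, lowess-adjusted and scaled by median absolute deviation. Counts came from sequencing DNA released from bead-bound 8-mer peptide–cDNA fusions after digestion with purified furin for 7.5, 15 or 30 min.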
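Further: purified furin at 1:10 enzyme:substrate in 50 mM HEPES pH 7.5.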

Chain of furin, P09958 (P09958 whole entry): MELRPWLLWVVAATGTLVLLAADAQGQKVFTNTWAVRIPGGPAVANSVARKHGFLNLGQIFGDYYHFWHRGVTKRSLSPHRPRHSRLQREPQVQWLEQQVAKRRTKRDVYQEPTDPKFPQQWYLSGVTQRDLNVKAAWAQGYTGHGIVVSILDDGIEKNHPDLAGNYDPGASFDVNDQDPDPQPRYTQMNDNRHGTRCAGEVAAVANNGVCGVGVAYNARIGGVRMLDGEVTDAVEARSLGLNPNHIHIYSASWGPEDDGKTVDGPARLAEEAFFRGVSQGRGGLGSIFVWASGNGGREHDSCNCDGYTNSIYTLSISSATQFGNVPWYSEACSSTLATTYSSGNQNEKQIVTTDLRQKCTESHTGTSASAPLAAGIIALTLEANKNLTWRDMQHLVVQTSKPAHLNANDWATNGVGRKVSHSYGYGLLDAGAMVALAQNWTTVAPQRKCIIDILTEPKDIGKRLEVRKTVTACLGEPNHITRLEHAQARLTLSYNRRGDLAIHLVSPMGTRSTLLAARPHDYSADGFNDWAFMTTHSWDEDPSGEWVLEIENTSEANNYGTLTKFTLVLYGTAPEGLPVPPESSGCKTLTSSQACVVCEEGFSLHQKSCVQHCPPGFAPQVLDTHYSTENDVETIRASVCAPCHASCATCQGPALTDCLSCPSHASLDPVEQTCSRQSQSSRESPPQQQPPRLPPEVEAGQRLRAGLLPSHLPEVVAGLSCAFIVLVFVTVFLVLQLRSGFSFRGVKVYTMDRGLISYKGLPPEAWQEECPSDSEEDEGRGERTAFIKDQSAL

## CAAFSLHSYSAGNASASA [HC1606]
7.5 min
  furin cleavage Z-score: 0.00727 (inactive)
15 min
  furin cleavage Z-score: -0.749 (inactive)
30 min
  furin cleavage Z-score: -0.113 (inactive)

## CAQTPCSGSWAGNASASA [HC1842]
7.5 min
  furin cleavage Z-score: -1.2 (inactive)
15 min
  furin cleavage Z-score: -0.187 (inactive)
30 min
  furin cleavage Z-score: -0.763 (inactive)

## CARVSRSVRKAGNASASA [FS-293]
7.5 min
  furin cleavage Z-score: 2.18
15 min
  furin cleavage Z-score: 4.8 (active)
30 min
  furin cleavage Z-score: 5.93 (active)

## CARFGRFWKKAGNASASA [FS-2921]
7.5 min
  furin cleavage Z-score: -0.769 (inactive)
15 min
  furin cleavage Z-score: 0.759 (inactive)
30 min
  furin cleavage Z-score: -0.706 (inactive)

## CARVLRSDGKAGNASASA [FS-2102]
7.5 min
  furin cleavage Z-score: 1.54
15 min
  furin cleavage Z-score: -0.134 (inactive)
30 min
  furin cleavage Z-score: 1.59

## CAAAFRFKRKAGNASASA [FS-1109]
7.5 min
  furin cleavage Z-score: 9.75 (active)
15 min
  furin cleavage Z-score: 11.5 (active)
30 min
  furin cleavage Z-score: 9.51 (active)

## CACQQRFKRKAGNASASA [FS-1516]
7.5 min
  furin cleavage Z-score: 9.6 (active)
15 min
  furin cleavage Z-score: 8.5 (active)
30 min
  furin cleavage Z-score: 7.56 (active)

## CARVSRLAGRAGNASASA [FS-3126]
7.5 min
  furin cleavage Z-score: -0.719 (inactive)
15 min
  furin cleavage Z-score: -0.0593 (inactive)
30 min
  furin cleavage Z-score: -1.13 (inactive)

## CADVFVLNNTAGNASASA [HC428]
7.5 min
  furin cleavage Z-score: 0.596 (inactive)
15 min
  furin cleavage Z-score: 0.292 (inactive)
30 min
  furin cleavage Z-score: 1.32

## CAEFVTSTWVAGNASASA [HC2167]
7.5 min
  furin cleavage Z-score: 0.46 (inactive)
15 min
  furin cleavage Z-score: -0.556 (inactive)
30 min
  furin cleavage Z-score: 1.32

## CASTRCSAHLAGNASASA [HC2513]
7.5 min
  furin cleavage Z-score: -0.269 (inactive)
15 min
  furin cleavage Z-score: 0.477 (inactive)
30 min
  furin cleavage Z-score: 0.507 (inactive)

## CAADVVDGAGAGNASASA [CS8]
7.5 min
  furin cleavage Z-score: 0.136 (inactive)
15 min
  furin cleavage Z-score: 0.768 (inactive)
30 min
  furin cleavage Z-score: -0.146 (inactive)

## CATVSRFRKAAGNASASA [FS-731]
7.5 min
  furin cleavage Z-score: 4.07 (active)
15 min
  furin cleavage Z-score: 6.77 (active)
30 min
  furin cleavage Z-score: 7.8 (active)

## CATVSSEANAAGNASASA [HC1364]
7.5 min
  furin cleavage Z-score: -0.827 (inactive)
15 min
  furin cleavage Z-score: -1.5 (inactive)
30 min
  furin cleavage Z-score: -0.39 (inactive)

## CAWPHRSRKAAGNASASA [FS-574]
7.5 min
  furin cleavage Z-score: 0.887 (inactive)
15 min
  furin cleavage Z-score: 1.32
30 min
  furin cleavage Z-score: -0.0044 (inactive)

## CAGWIRSRKAAGNASASA [FS-1529]
7.5 min
  furin cleavage Z-score: -0.333 (inactive)
15 min
  furin cleavage Z-score: 0.0867 (inactive)
30 min
  furin cleavage Z-score: 1.14

## CAGPQRQKKAAGNASASA [FS-1201]
7.5 min
  furin cleavage Z-score: -1.12 (inactive)
15 min
  furin cleavage Z-score: -0.885 (inactive)
30 min
  furin cleavage Z-score: 1.12

## CAGPSRFRKAAGNASASA [FS-162]
7.5 min
  furin cleavage Z-score: 5.12 (active)
15 min
  furin cleavage Z-score: 5.93 (active)
30 min
  furin cleavage Z-score: 5.05 (active)

## CAEVVLSTWVAGNASASA [HC124]
7.5 min
  furin cleavage Z-score: -1.79 (inactive)
15 min
  furin cleavage Z-score: 0.00773 (inactive)
30 min
  furin cleavage Z-score: -0.313 (inactive)

## CATPLPAPNYAGNASASA [HC1196]
7.5 min
  furin cleavage Z-score: -2.54 (inactive)
15 min
  furin cleavage Z-score: -0.301 (inactive)
30 min
  furin cleavage Z-score: -1.86 (inactive)

## CAAPAVQTNWAGNASASA [HC1034]
7.5 min
  furin cleavage Z-score: 0.577 (inactive)
15 min
  furin cleavage Z-score: -0.967 (inactive)
30 min
  furin cleavage Z-score: -0.703 (inactive)

## CASFSIFLLAAGNASASA [HC247]
7.5 min
  furin cleavage Z-score: 0.168 (inactive)
15 min
  furin cleavage Z-score: -0.433 (inactive)
30 min
  furin cleavage Z-score: -0.472 (inactive)

## CARKLRDVLQAGNASASA [FS-2215]
7.5 min
  furin cleavage Z-score: 2.04
15 min
  furin cleavage Z-score: 4.73 (active)
30 min
  furin cleavage Z-score: 4.95 (active)

## CARKLRGETVAGNASASA [FS-2969]
7.5 min
  furin cleavage Z-score: -1.81 (inactive)
15 min
  furin cleavage Z-score: -0.954 (inactive)
30 min
  furin cleavage Z-score: -0.18 (inactive)

## CARLSRDSLQAGNASASA [FS-2998]
7.5 min
  furin cleavage Z-score: -0.269 (inactive)
15 min
  furin cleavage Z-score: -1.05 (inactive)
30 min
  furin cleavage Z-score: 1.09

## CARDRRRLEQAGNASASA [FS-2483]
7.5 min
  furin cleavage Z-score: -1.86 (inactive)
15 min
  furin cleavage Z-score: 0.963 (inactive)
30 min
  furin cleavage Z-score: -0.511 (inactive)

## CARALRSATQAGNASASA [FS-3182]
7.5 min
  furin cleavage Z-score: -0.644 (inactive)
15 min
  furin cleavage Z-score: -0.755 (inactive)
30 min
  furin cleavage Z-score: 1.8

## CARKLRSLEQAGNASASA [FS-3193]
7.5 min
  furin cleavage Z-score: 8.09 (active)
15 min
  furin cleavage Z-score: 8.14 (active)
30 min
  furin cleavage Z-score: 8.28 (active)

## CASNPCSAHLAGNASASA [HC2501]
7.5 min
  furin cleavage Z-score: 0.199 (inactive)
15 min
  furin cleavage Z-score: 0.64 (inactive)
30 min
  furin cleavage Z-score: 0.644 (inactive)

## CAGDNRHLRSAGNASASA [FS-779]
7.5 min
  furin cleavage Z-score: 0.602 (inactive)
15 min
  furin cleavage Z-score: 0.112 (inactive)
30 min
  furin cleavage Z-score: -0.651 (inactive)

## CAIRFRHLRSAGNASASA [FS-1536]
7.5 min
  furin cleavage Z-score: 2.94
15 min
  furin cleavage Z-score: 3.49
30 min
  furin cleavage Z-score: 3.84 (active)

## CASLERHLRSAGNASASA [FS-1413]
7.5 min
  furin cleavage Z-score: 3.94 (active)
15 min
  furin cleavage Z-score: 4.91 (active)
30 min
  furin cleavage Z-score: 3.46

## CAYRARQRRAAGNASASA [FS-1295]
7.5 min
  furin cleavage Z-score: 6.02 (active)
15 min
  furin cleavage Z-score: 5.59 (active)
30 min
  furin cleavage Z-score: 4.76 (active)

## CAYRARLSRGAGNASASA [FS-636]
7.5 min
  furin cleavage Z-score: 0.776 (inactive)
15 min
  furin cleavage Z-score: 2.55
30 min
  furin cleavage Z-score: 2.96

## CANTARQRRAAGNASASA [FS-1548]
7.5 min
  furin cleavage Z-score: 10.2 (active)
15 min
  furin cleavage Z-score: 11.6 (active)
30 min
  furin cleavage Z-score: 8.92 (active)

## CATTPCSGYWAGNASASA [HC1909]
7.5 min
  furin cleavage Z-score: 0.299 (inactive)
15 min
  furin cleavage Z-score: 1.62
30 min
  furin cleavage Z-score: -0.123 (inactive)

## CAAIKWEYVVAGNASASA [HC517]
7.5 min
  furin cleavage Z-score: -0.197 (inactive)
15 min
  furin cleavage Z-score: -3.37 (inactive)
30 min
  furin cleavage Z-score: -0.457 (inactive)

## CAVSFRVGLHAGNASASA [HC1233]
7.5 min
  furin cleavage Z-score: -0.575 (inactive)
15 min
  furin cleavage Z-score: 0.122 (inactive)
30 min
  furin cleavage Z-score: 1

## CAVTGGSAGHAGNASASA [HC354]
7.5 min
  furin cleavage Z-score: 0.0621 (inactive)
15 min
  furin cleavage Z-score: -1.5 (inactive)
30 min
  furin cleavage Z-score: -0.849 (inactive)

## CAVVHCSMSYAGNASASA [HC2035]
7.5 min
  furin cleavage Z-score: -0.95 (inactive)
15 min
  furin cleavage Z-score: -0.538 (inactive)
30 min
  furin cleavage Z-score: -0.331 (inactive)

## CAVMHRVARHAGNASASA [FS-1431]
7.5 min
  furin cleavage Z-score: 10.4 (active)
15 min
  furin cleavage Z-score: 9.27 (active)
30 min
  furin cleavage Z-score: 9.21 (active)

## CAVGQLFTFSAGNASASA [HC304]
7.5 min
  furin cleavage Z-score: 0.324 (inactive)
15 min
  furin cleavage Z-score: -1.01 (inactive)
30 min
  furin cleavage Z-score: -1.31 (inactive)

## CAVVHRFARHAGNASASA [FS-107]
7.5 min
  furin cleavage Z-score: 10.1 (active)
15 min
  furin cleavage Z-score: 9.64 (active)
30 min
  furin cleavage Z-score: 8.96 (active)

## CAVGQRQARHAGNASASA [FS-965]
7.5 min
  furin cleavage Z-score: 4.69 (active)
15 min
  furin cleavage Z-score: 5.78 (active)
30 min
  furin cleavage Z-score: 5.69 (active)

## CADVSRNARHAGNASASA [FS-1625]
7.5 min
  furin cleavage Z-score: 3.37
15 min
  furin cleavage Z-score: 3.82 (active)
30 min
  furin cleavage Z-score: 3.7 (active)

## CAEVVTSTWHAGNASASA [HC2255]
7.5 min
  furin cleavage Z-score: 1.36
15 min
  furin cleavage Z-score: -3.35 (inactive)
30 min
  furin cleavage Z-score: 0.0251 (inactive)

## CAVVTSTWVLAGNASASA [HC988]
7.5 min
  furin cleavage Z-score: -0.433 (inactive)
15 min
  furin cleavage Z-score: -1.05 (inactive)
30 min
  furin cleavage Z-score: -0.901 (inactive)

## CAVGGVLAALAGNASASA [HC992]
7.5 min
  furin cleavage Z-score: -0.486 (inactive)
15 min
  furin cleavage Z-score: -0.617 (inactive)
30 min
  furin cleavage Z-score: -1.61 (inactive)
